Test results from PubChem BioAssay (EPA / NIEHS).
Inconclusive results are not listed. The source made the active and inactive calls. How the source made its calls: active means hit-call score of the fitted dose curve at least 0.9, where 1 is the maximum; inconclusive means response in the unintended direction; inactive means score below 0.9.

What was measured:
[1] = target: Estrogen receptor (Homo sapiens) (UniProt P03372); test: CCTE_Deisenroth_AIME_96WELL_LUC_Active: CCTE's 96-well Estrogen Receptor Transactivation Assay with AIME metabolic competence (ERTA luciferase; metabolism positive), Deisenroth Lab (AID 2284023)
Method in brief: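 Chemicals pre-incubated 2 h with alginate-immobilized phenobarbital/beta-naphthoflavone-induced male Sprague Dawley rat liver S9, then medium transferred to VM7Luc4E2 cells for 24 h luciferase read-out. 10-point series 0.002 - 200 uM; fitted relative to 17beta-estradiol.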

[2] = target: Estrogen receptor (Homo sapiens) (UniProt P03372); test: CCTE_Deisenroth_AIME_96WELL_LUC_Inactive: CCTE's 96-well Estrogen Receptor Transactivation Assay without AIME metabolic competence (ERTA luciferase; metabolism negative), Deisenroth Lab (AID 2284025)
Method in brief: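 VM7Luc4E2 breast cells, luciferase read 24 h after dosing with medium pre-incubated 2 h on alginate-water lids (metabolism negative). 10-point series 0.002–200 uM, single technical replicate, n≥4; fit relative to 17beta-estradiol.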

[3] = CCTE_Deisenroth_AIME_96WELL_CTox_Active: Cytotoxicity Assessment (CTOX) in CCTE's 96-well Estrogen Receptor Transactivation Assay with AIME metabolic competence (metabolism positive), Deisenroth Lab (AID 2284028)
Experimental: CCTE_Deisenroth_AIME_96WELL (AIME metabolism assay) is a cell-based, single-readout assay that uses VM7Luc4E2, a human mammary gland/breast cell line, with measurements taken at 24 hour after chemical dosing in a 96-well plate.CCTE_Deisenroth_AIME_96WELL_CTox_Active is one of four assay components measured or calculated from the CCTE_Deisenroth_AIME_96WELL assay. It is designed to make measurements of a protease substrate, a type of viability indicator, as detected with substrate cleavage to a fluorescent probe in living cells.CCTE_Deisenroth_AIME_96WELL_CTox_Active is a component of the CCTE_Deisenroth_AIME_96WELL assay that measures the effect of retroftting the VM7Luc ERTA assay with the Alginate Immobolization of Metabolic Enzymes (AIME) metabolism method. AIME is optimized to impart phase I hepatic metabolism using phenobarbital/beta-naphthoflavone induced hepatic S9 from male Sprague Dawley rats. Parent chemicals are incubated for 2 hours in the AIME assay prior to transfer to the VM7Luc ERTA assay plate. […] This endpoint evaluates cytotoxicity in metabolism positive mode. Using a type of flourescent probe in VM7Luc cells, loss-of-signal activity can be used to understand loss of viability. This assay endpoint, CCTE_Deisenroth_AIME_96WELL_CTox_Active, was analyzed with bidirectional fitting in the ERTA assay. […]

[4] = CCTE_Deisenroth_AIME_96WELL_CTox_Inactive: Cytotoxicity Assessment (CTOX) in CCTE's 96-well Estrogen Receptor Transactivation Assay without AIME metabolic competence (metabolism negative), Deisenroth Lab (AID 2284029)
Method in brief: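 Chemicals (0.002 - 200 uM, 10 points) incubated 2 h with alginate-water microspheres (no S9), then medium moved onto VM7Luc4E2 cells for 24 h. Viability by protease-substrate cleavage to fluorescent probe; bidirectional fitting.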

Measured: outcome

Estrogen receptor (Homo sapiens), sequence (P03372 whole entry, looked up): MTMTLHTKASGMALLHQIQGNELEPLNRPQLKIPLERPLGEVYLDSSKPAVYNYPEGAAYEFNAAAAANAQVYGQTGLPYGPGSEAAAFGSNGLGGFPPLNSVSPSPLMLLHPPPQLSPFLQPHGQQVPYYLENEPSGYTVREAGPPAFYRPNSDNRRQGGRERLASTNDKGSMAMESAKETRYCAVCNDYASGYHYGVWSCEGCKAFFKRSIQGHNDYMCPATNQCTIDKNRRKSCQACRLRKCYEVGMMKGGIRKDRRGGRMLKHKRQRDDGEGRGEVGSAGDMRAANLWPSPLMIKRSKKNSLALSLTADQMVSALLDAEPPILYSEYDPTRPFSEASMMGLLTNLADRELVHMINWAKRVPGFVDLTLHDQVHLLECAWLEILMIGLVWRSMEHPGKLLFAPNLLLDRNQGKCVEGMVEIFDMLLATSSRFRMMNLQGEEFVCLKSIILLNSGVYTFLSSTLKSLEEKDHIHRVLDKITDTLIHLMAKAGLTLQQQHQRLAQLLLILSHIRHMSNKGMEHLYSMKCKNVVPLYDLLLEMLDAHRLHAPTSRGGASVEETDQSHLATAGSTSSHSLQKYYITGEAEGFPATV

CCN(CC)C(=S)SSC(=S)N(CC)CC
inactive: all assays above
